Assay outcomes: PubChem BioAssay, Broad Institute
Tg IFNy HTS: inhibitors of Toxoplasma gondii growth with IFN-gamma; actives 3.8% (n = 69,000); activity change, negative = inhibition, % (no concentration beside the values); Toxoplasma gondii growth in IFN-gamma-treated host cells; hits give low values; in the data active = activity change below about -70%, passing the limit was not always enough;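 also: host cells are HeLa cells infected with Toxoplasma gondii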
* = called active by the depositor; i = inactive; ! = not confirmed by another sample. Shown is part of a subset that was picked to be rich in hits.

SMILES	Tg IFNy HTS
CCCCC1CCC(c2noc(-c3ccc(F)cc3)n2)CC1 (centres undefined)	3
Cn1c(=O)c2c(nc(N3CCN=C3SCC(N)=O)n2Cc2ccccc2)n(C)c1=O	-11
CSc1ccc(C2c3[nH]c4ccccc4c3CCN2C(=O)C2CC2)cc1 (centres undefined)	74
CC1=C(C(=O)NCCN2CCC(Cc3ccccc3)CC2)C2(CCCCC2)OC1=O	-84*
O=C(c1cc2c(s1)CCCC2)N1CCCn2cncc2C1	9
Cc1cc(N2CC(c3ccccn3)C2)nc(-c2ccccc2O)n1	-14
O=C(Nc1cnn(-c2ncncc2N2CCCCC2)c1)C1CCCCC1	-80*
O=C(c1ccccc1)N1CCc2c([nH]c3ccccc23)C1c1cccnc1 (centres undefined)	85
CC(C)C(NC(=O)c1cc(-c2ccncc2)c2cnccc2n1)c1cccs1 (centres undefined)	-87*
O=C(O)CC(O)(CC(=O)[O][Bi]1[O]C(=O)CC(O)(CC(=O)O)C(=O)[O]1)C(=O)O (centres undefined)	-39
CC(=O)N[C@@H]1C[C@H](Cc2ccccc2)O[C@H](c2c(C)nn(C)c2Cl)C1	-23
O=c1[nH]cnc2c1ncn2[C@H]1CC[C@@H](CO)O1	9
COc1ccc(OC)c(CNc2nc(-c3nnc(-c4ccc(C)cc4)o3)nc3ccccc23)c1	-42
CC(=O)c1ccc2c(c1)N(CCCN(C)C)c1ccccc1S2	11
Cc1csc2ncnc(-c3cccc4[nH]ccc34)c12	-74*
Cc1c(C)n(C(=O)CSc2nnc(-c3ccccc3)o2)c2ccccc12	6
CO[C@@H]1CC[C@@H]2[C@H]1OCCN2S(=O)(=O)c1c(C)nn(C)c1C	2
CCS(=O)(=O)N1CCC2O[C@H](COCc3ccccn3)CCC21 (some centres undefined)	8
CC(C)N(C)Cc1ncn2c1CN(C(=O)C1CCCO1)CCC2 (centres undefined)	7
CN(CCCn1cccn1)Cc1ccsc1	2
COc1ccc(-c2nc(CCNC(=O)c3ccccc3Br)cs2)cc1	i
COc1ccccc1-c1nc(Cn2ccn3nc(-c4ccc(C)cc4)cc3c2=O)c(C)o1	58
CCn1c(C2CCN(Cc3cccn3-c3ncccn3)CC2)nn(C)c1=O	8
COc1ccc(-c2nsc3c(SCc4ccccc4)ncnc23)cc1	12
COc1ccccc1CC(=O)N1CCC(c2cc(=O)[nH]c(C)n2)C1 (centres undefined)	102
SMILES	Tg IFNy HTS
O=C(CN1CCC(Oc2cnccn2)CC1)Nc1ccc(N2CCCCCC2)cc1	10
COc1ccc(S(=O)(=O)Nc2ccc3c(c2)C(=O)N([C@@H](C)CO)C[C@H](C)[C@H](CN(C)Cc2ccc(C(F)(F)F)cc2)OCCCC[C@H](C)O3)cc1	-107*
CC(=O)NC(Cc1c[nH]c2ccccc12)C(=O)OCc1cc(C(F)(F)F)cc(C(F)(F)F)c1 (centres undefined)	15
COc1ccccc1OCC(=O)NCCc1csc(-c2cccc(F)c2)n1	48
Cc1nc(-c2ccc(Cl)cc2)sc1-c1ccnc(SCc2ccccc2)n1	-62
Cc1cc(C)cc(NC(=O)CC(=O)NCc2ccccc2)c1	-86*
O=C(Nc1ccc2c3c(cccc13)CC2)c1cccnc1Cl	32
CCOC(=O)N1CCC2(CC1)OC(=O)C(C)=C2C(=O)NCCC1=CCCCC1	89
CC(=O)[C@@]1(O)CC[C@H]2[C@@H]3C[C@H](C)C4=CC(=O)CC[C@]4(C)[C@H]3CC[C@@]21C	5
CN1CCN(c2cc(-c3cccnc3)nc3ccccc23)CC1	-16
CN(C)[C@@H]1CCN(C(=O)c2cscn2)[C@H]1Cc1cccnc1	7
Cc1cc(C)n(-c2nc(C(=O)Nc3ccc4c(c3)CCN4S(C)(=O)=O)cs2)n1	19
O=C(Nc1csc(Cc2c(Cl)cccc2Cl)n1)NN1CCOCC1	-38
CN1CCN(CCC=C2c3ccccc3Sc3ccc(S(=O)(=O)N(C)C)cc32)CC1	78
Cc1cc(OC(=O)c2c(-c3c(Cl)cccc3Cl)noc2C)n(-c2ccccc2)n1	21
CC(C)CN(Cc1cccs1)C(=O)c1cc2n(n1)CCCN(C)C2	-3
CC[C@@H](Cn1ncc2ccccc2c1=O)NC(=O)C(C)c1nn(CC)c(=O)c2ccccc12 (some centres undefined)	62
Cc1ccccc1CN(CC1CCCO1)C(=O)CCN1CCCCO1 (centres undefined)	8
Nc1ncnc2c1ncn2C1CCCO1 (centres undefined)	16
CC(C)N=c1cc2n(-c3ccc(Cl)cc3)c3ccccc3nc-2cc1Nc1ccc(Cl)cc1	-71*!
Cc1ccsc1/C=C/NC(=O)Nc1ccc(C(C)C)cc1	19
O=C(CN1CCN(S(=O)(=O)N2CCCC2)CC1)Nc1ccc2ncccc2c1	4
FC(F)(F)c1cc(NC(=S)Sc2ccc(Cl)cc2)cc(C(F)(F)F)c1	-22
COc1ccc(NC(=O)Nc2ccc(-c3nc(-c4cccc(Br)c4)co3)cc2)cc1OC	25
CC(C)(C)c1nnc(NC(=O)C2CC(=O)N(CCc3c[nH]c4ccc(F)cc34)C2)s1 (centres undefined)	74
SMILES	Tg IFNy HTS
COc1ccc(C(=O)/C=C/c2ccc(OC(=O)c3cc(OC)c(OC)c(OC)c3)cc2)cc1	-25
O=C1CCCN1CC1CN(C(=O)C2CCOC2)Cc2nccn2C1 (centres undefined)	-57
COc1ccc(NC(=O)Cn2ncc3c(N4CCCC4)ncnc32)cc1	78
Cc1ccc(C2c3[nH]c4ccccc4c3CCN2C(=O)c2ccccc2Cl)cc1 (centres undefined)	-118*
COCCN1C[C@H]2[C@@H](OC)CCN(S(=O)(=O)c3cn(C)cn3)[C@H]2C1	0
Cc1onc(-c2c(F)cccc2Cl)c1C1=NCCO1	11
CC(C)c1nn(C)c2c1C(c1nc(-c3ccc(Cl)cc3)no1)CC(=O)N2 (centres undefined)	-85*
COC(=O)C1=C(C)NC(C)=C(C(=O)OCCN(C)Cc2ccccc2)C1c1cccc([N+](=O)[O-])c1 (centres undefined)	16
Cc1cn(CCNc2nccc(C3CCCC3)n2)nn1	5
CCc1onc(C)c1C1CCCN1Cc1cn(C)c2ccc(OC)cc12 (centres undefined)	-20
Cc1cc(C(=O)NCC2COc3ccccc3O2)nn1C (centres undefined)	42
COCCC(=O)c1cc2ccc(-c3cccc(Cl)c3)cn2c1-c1cocn1	-2
COc1ccc(S(=O)(=O)Nc2ccc3c(c2)C(=O)N([C@@H](C)CO)C[C@H](C)[C@@H](CN(C)Cc2ccc(C(F)(F)F)cc2)OCCCC[C@@H](C)O3)cc1	-86*
COc1c(F)cc(-c2nccn2CCn2cccn2)cc1Cl	4
CCCc1cc(C(=O)N2CCCC(c3[nH]c4c(C)cccc4c3-c3ccncc3)C2)no1 (centres undefined)	-116*
COc1ccc(C(=O)N(Cc2ccc(Cl)cc2)C2(C(=O)NCc3ccccc3)CCN(C(C)=O)CC2)cc1	114
Cc1ccc(C(=O)N(Cc2ccccn2)CC(C)C)cc1N1CCNC1=O	-19
CCOC(=O)C1CCCN(C(=O)c2nc(-c3ccc(C)cc3)n3c2CCCCC3)C1 (centres undefined)	223
CCC(C)[C@H]1O[C@]2(CC[C@@H]1C)C[C@@H]1C[C@@H](C/C=C(\C)[C@@H](OC3C[C@H](OC)C(O[C@H]4C[C@H](OC)[C@@H](O)[C@H](C)O4)[C@H](C)O3)[C@@H](C)/C=C/C=C3\CO[C@@H]4[C@H](O)C(C)=C[C@@H](C(=O)O1)[C@]34O)O2 (some centres undefined)	-80*
CCN1c2cc(C)ccc2-n2cccc2C12CCN(C(=O)Nc1cccc(C(F)(F)F)c1)CC2	-111*
CN1CC(=O)N(c2ccsc2)CC12CCN(CC(=O)O)C2 (centres undefined)	3
